What was measured:
Assay in all cases: log2 ratio of Biotin-Ahx-Ub-VS probe labelling (fragment/DMSO); higher = less target engagement (more negative = stronger competition), active = hit call of the paper (q ≤ 0.05, log2 ratio ≤ -1)
Details in all cases: compound concentration: 200 uM; treatment time: 3 h
USP19 = molecular target: T1, USP19 (UniProt O94966)
T1 sequence (whole entry): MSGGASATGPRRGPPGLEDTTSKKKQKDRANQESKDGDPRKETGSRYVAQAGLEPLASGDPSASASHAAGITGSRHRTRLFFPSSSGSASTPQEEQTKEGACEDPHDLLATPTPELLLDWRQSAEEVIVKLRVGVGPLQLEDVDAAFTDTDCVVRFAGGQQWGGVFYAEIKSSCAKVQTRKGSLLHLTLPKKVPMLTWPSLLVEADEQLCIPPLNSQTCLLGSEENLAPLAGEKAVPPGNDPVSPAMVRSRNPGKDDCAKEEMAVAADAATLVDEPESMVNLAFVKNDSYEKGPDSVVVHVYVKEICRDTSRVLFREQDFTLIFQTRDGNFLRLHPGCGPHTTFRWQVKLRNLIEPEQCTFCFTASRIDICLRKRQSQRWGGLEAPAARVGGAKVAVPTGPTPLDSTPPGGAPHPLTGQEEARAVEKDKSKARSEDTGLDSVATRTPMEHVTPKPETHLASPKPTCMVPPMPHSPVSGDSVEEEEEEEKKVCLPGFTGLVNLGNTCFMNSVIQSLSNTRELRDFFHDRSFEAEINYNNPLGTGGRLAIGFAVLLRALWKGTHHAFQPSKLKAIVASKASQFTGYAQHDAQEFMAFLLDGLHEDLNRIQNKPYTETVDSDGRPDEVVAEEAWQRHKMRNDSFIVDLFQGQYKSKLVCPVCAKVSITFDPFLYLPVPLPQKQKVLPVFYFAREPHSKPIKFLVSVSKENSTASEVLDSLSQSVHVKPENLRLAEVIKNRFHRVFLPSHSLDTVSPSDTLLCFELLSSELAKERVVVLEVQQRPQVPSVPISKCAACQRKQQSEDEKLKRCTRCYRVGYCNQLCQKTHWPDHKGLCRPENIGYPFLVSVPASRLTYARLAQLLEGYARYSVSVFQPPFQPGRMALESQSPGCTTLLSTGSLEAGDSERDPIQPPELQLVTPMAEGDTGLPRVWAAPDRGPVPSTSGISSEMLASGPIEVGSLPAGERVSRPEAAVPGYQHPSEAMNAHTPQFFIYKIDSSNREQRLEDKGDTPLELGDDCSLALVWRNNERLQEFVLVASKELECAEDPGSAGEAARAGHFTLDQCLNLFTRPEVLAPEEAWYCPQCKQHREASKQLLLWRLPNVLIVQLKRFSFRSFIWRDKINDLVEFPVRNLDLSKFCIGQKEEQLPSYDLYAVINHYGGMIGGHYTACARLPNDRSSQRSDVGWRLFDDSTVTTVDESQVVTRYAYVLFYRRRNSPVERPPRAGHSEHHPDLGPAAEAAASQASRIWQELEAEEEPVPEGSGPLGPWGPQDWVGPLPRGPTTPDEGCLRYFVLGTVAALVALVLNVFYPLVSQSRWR
How it was run: (§1)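 The table lists average log2 ratios of fragment over vehicle, from an unpaired t-test on global-median-normalised Spectronaut label-free quantities. Proteins with ≥2 unique peptides were used. Samples were HEK293T lysate (495 µg) treated in triplicate with fragment at 200 µM or vehicle for 3 h, then with Biotin-Ahx-Ub-VS (0.5 µM final) for 1 h, with labelled DUBs NeutrAvidin-enriched and run by diaPASEF LC-MS/MS.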

USP22 = molecular target: T2, USP22 (UniProt Q9UPT9)
T2 sequence (whole entry): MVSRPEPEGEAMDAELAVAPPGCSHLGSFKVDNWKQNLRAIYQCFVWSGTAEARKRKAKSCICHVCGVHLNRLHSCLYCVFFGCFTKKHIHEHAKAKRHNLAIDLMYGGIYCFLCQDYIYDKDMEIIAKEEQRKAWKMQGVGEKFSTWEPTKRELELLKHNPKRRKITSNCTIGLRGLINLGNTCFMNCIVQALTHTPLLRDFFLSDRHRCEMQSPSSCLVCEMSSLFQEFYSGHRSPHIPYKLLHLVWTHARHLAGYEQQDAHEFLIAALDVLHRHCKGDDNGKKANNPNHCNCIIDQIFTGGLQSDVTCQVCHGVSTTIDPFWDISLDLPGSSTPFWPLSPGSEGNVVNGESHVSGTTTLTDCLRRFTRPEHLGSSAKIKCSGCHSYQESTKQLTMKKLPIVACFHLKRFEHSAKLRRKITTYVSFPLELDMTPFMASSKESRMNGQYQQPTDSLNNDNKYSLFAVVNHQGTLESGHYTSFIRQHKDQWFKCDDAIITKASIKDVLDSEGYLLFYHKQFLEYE
How it was run: as §1

USP24 = USP24 (UniProt Q9UPU5)
How it was run: as §1

USP25 = molecular target: T3, USP25 (UniProt Q9UHP3)
T3 sequence (whole entry): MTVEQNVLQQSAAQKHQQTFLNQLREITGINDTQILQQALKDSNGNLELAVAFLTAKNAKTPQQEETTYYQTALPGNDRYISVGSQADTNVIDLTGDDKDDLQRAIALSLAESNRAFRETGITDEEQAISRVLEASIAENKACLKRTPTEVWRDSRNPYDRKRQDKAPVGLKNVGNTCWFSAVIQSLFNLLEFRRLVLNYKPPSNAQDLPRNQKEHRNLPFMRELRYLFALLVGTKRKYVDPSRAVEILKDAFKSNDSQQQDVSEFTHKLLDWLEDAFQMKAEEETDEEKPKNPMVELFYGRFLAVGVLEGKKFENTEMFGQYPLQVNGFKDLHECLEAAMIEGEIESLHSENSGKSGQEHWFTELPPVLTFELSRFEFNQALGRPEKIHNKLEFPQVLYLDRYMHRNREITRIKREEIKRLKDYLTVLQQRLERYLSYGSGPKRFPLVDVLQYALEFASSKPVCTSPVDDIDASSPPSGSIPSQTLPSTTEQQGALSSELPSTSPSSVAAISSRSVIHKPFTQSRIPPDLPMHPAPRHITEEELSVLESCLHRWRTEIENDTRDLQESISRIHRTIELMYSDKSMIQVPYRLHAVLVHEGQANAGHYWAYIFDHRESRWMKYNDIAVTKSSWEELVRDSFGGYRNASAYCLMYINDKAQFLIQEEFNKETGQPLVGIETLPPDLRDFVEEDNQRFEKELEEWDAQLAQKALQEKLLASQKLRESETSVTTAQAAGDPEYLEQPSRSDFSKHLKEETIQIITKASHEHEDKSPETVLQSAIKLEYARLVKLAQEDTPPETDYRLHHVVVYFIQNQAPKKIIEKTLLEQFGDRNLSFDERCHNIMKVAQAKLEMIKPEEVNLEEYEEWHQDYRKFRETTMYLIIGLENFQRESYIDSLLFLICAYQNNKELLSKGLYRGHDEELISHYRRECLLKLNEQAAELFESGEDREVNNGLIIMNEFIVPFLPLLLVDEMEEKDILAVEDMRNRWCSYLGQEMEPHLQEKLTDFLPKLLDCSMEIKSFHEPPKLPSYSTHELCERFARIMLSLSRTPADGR
How it was run: as §1

USP28 = molecular target: T4, USP28 (UniProt Q96RU2)
T4 sequence (whole entry): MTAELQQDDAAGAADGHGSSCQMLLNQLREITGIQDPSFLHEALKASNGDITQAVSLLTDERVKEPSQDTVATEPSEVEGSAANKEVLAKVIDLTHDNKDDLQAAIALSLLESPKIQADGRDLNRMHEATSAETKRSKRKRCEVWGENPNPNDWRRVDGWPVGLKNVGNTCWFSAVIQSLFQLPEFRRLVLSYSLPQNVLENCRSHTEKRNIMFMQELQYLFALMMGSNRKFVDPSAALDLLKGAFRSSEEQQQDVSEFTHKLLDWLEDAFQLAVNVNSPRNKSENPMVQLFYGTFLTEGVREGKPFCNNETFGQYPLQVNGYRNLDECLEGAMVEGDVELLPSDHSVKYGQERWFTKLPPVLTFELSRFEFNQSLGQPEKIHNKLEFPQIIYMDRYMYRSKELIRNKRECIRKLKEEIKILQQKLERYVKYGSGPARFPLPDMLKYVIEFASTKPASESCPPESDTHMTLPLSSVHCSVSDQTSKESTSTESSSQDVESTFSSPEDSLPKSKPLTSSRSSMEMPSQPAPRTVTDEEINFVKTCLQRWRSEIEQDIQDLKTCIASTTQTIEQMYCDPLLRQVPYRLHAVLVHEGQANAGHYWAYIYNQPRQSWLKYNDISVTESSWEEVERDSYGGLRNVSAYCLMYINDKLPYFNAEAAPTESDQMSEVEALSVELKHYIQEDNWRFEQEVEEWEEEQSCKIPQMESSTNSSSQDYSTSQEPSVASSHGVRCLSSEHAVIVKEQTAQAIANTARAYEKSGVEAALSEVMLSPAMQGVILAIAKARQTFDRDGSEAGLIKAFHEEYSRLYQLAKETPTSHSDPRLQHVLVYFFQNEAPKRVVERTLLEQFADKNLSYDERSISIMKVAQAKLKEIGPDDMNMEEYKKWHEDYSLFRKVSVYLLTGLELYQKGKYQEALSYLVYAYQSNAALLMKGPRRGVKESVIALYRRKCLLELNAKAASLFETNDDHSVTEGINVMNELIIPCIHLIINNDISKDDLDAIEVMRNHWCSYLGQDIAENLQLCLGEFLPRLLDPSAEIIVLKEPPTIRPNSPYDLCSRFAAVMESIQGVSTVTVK
How it was run: as §1

Measured: log2 ratio of Biotin-Ahx-Ub-VS probe labelling

Sequence of USP24 (Q9UPU5 whole entry): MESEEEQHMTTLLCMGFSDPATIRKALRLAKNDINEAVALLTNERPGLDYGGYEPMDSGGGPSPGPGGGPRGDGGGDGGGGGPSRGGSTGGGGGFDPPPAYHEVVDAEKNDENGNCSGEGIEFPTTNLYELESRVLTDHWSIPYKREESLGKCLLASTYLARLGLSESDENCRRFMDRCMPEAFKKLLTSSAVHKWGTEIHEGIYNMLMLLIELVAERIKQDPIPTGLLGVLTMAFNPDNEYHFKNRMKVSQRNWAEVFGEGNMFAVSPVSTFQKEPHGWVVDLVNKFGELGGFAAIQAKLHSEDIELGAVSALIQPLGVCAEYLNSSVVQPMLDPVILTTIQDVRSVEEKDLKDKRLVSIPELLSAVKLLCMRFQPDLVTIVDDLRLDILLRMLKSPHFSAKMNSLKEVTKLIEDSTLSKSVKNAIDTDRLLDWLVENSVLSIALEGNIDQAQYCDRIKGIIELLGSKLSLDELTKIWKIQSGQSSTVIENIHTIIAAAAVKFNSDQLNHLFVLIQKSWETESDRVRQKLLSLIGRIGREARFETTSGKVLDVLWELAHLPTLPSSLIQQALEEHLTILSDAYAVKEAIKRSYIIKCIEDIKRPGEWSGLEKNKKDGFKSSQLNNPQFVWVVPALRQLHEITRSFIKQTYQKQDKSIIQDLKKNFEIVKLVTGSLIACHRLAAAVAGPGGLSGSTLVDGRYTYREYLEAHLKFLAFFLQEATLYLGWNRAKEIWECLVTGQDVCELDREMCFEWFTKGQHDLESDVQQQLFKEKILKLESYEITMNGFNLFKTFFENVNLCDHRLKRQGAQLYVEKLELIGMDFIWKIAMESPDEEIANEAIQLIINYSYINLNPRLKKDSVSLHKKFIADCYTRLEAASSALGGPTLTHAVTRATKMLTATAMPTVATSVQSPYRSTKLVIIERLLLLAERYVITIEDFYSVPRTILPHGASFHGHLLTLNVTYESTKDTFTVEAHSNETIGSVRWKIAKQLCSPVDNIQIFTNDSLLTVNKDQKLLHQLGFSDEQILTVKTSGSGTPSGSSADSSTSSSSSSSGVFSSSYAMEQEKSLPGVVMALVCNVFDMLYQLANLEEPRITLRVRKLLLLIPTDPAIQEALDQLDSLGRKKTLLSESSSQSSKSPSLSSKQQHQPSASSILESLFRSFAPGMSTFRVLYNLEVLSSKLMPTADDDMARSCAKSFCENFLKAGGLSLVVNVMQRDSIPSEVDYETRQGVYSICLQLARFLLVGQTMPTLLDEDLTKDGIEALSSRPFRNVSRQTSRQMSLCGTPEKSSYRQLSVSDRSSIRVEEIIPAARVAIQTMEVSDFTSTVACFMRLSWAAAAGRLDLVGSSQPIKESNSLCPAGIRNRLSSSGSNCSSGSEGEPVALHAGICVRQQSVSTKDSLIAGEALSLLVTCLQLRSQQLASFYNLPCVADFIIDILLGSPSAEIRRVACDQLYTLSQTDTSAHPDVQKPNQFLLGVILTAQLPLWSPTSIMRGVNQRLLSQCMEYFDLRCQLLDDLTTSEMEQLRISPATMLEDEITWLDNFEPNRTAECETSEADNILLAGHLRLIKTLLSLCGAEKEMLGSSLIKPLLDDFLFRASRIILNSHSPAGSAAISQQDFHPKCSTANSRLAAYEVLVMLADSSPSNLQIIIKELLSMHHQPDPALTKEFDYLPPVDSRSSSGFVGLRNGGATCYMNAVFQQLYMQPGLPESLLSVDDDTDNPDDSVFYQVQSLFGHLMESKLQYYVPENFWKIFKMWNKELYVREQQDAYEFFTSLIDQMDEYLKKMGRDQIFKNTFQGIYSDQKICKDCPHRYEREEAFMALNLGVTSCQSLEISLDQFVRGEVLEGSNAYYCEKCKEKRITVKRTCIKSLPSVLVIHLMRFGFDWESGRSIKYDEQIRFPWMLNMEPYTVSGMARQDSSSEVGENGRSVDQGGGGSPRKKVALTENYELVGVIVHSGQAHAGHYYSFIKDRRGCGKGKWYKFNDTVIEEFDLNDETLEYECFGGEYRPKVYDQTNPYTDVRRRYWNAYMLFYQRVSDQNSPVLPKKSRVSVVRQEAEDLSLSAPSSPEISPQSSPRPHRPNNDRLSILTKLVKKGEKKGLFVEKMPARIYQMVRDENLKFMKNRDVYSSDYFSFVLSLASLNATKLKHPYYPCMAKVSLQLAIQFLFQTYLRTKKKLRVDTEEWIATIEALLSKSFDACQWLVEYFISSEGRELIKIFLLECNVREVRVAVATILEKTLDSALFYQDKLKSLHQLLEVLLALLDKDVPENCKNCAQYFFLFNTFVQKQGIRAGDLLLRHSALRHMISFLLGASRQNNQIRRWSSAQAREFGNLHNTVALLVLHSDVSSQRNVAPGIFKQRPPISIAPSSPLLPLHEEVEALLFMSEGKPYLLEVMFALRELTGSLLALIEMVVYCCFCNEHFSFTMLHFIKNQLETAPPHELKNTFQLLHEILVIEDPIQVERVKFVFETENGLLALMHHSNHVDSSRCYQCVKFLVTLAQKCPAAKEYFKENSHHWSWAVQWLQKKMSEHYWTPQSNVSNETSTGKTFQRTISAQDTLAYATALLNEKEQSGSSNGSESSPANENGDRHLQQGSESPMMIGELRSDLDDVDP

O=C(CCl)N1CCC(=C(F)CO)C1
inactive: USP19 -0.052 | USP22 0.192 | USP24 0.183 | USP25 0.0707 | USP28 -0.149

Reference: the supplement of paper PMC11732987, “Enantioselective OTUD7B fragment discovery through chemoproteomics screening and high-throughput optimisation” (Communications Chemistry, 2025)
